Bioassay records: PubChem, several laboratories
TNAP act mid DEA: activators of human TNAP at intermediate phosphate acceptor; P05186; purified TNAP, CDP-star luminescence, 100 mM DEA, 30 min; active compounds read high; scale: 0 levamisole-inhibited, 1 vehicle-only enzyme; activation factor at 20 µM; 64,000 tested, under 10 active; AID 813;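 active = activation factor of at least 2 at 20 µM, relative to controls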
PostGolgi yeast: growth inhibition of a yeast mutant, post-Golgi transport screen; AID 739; hit rate 0.9% among 98,000; post-Golgi transport phenotypic cell assay; inhibition, % at 10 µM;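 also: yeast cells grown in 1536-well plates; yeast grown about 18 h at 30C before absorbance read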
DAT uptake mod: modulates human dopamine transporter uptake under cocaine; Q01959; LLC-PK1 hDAT cells, [14C]-dopamine uptake with cocaine IC80; actives deviate in either direction; B-score at 10 µM; hit rate 1.3% among 110,000;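 active = Z score or B-score, a plate-position-corrected score, falls beyond the plate's 99.7% confidence bounds, in either direction; inactive = both scores lie inside the 99.7% bounds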;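 also: scored against the spread of the other compound wells on the same plate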
Smad3 inh: blocks human Smad3 binding to FoxH1 peptide; P84022; hit rate 0.29% among 88,000; inhibition, % at 25 µM; TR-FRET Smad3/Dy647-FoxH1 peptide binding, europium anti-His;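 active = compounds that reduce the energy-transfer binding signal between the protein and its labelled peptide by more than half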;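 also: 0% = Smad3 plus labelled peptide maximal FRET and 100% = peptide-only background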
Target sequence (P84022 whole entry, looked up): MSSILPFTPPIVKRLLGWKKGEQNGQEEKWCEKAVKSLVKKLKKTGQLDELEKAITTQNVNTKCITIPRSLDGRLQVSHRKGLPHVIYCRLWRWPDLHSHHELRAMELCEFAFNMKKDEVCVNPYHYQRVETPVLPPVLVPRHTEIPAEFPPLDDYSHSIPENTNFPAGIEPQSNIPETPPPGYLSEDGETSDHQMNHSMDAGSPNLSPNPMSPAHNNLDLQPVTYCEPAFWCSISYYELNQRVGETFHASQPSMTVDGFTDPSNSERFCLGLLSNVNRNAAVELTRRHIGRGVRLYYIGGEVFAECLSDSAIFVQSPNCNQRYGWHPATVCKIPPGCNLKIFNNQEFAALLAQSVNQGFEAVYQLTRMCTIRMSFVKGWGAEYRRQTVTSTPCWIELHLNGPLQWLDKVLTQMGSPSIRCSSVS
Cav32 inh: human Cav3.2 channel inhibition, primary screen; O95180; Cav3.2-expressing cells, Fluo-4 calcium fluorescence FDSS; active compounds read low; B-score at 10 µM; hit rate 4% among 100,000; AID 449739;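 active = single-dose well whose peak fluorescence ratio is a statistical outlier from its plate by either plate-standardised score or position-corrected B-score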
PostGolgi ctrl: yeast control strain growth, post-Golgi counter-screen; efflux-deficient yeast background strain, growth absorbance A615, 16 h; inhibition, % at 10 µM; hit rate 5% among 98,000
An asterisk follows results filed as active. An excerpt weighted towards active compounds, which were near 8.7% of everything screened. Rule as the data show it, unless noted: active = inhibition above about 30%; inactive = the rest.

How did Cc1ccc(C)c(C(=O)Cn2ncc(Cl)c(Cl)c2=O)c1 do in these assays?
PostGolgi yeast: 18.4; Smad3 inh: -27.7; Cav32 inh: 3.19; PostGolgi ctrl: 18.4

Results for O=C(CN1CCCC1)N1c2ccccc2Sc2ccc(C(F)(F)F)cc21 ?
DAT uptake mod: -0.382; Smad3 inh: -5.5; Cav32 inh: -0.228

How did CN1CCN(c2nc3ccccc3nc2C(C#N)C(=O)OC2CCCCC2)CC1 (configuration not stated) do in these assays?
TNAP act mid DEA: 0.7; PostGolgi yeast: 2.0; DAT uptake mod: 0.801; Smad3 inh: 5.7; Cav32 inh: 0.00868; PostGolgi ctrl: 16.9

Results for CCOC(=O)N1CCC(N(CCOC)C(=O)Nc2ccc(Cl)c(Cl)c2)CC1 ?
TNAP act mid DEA: 0.9; PostGolgi yeast: -2.8; DAT uptake mod: 0.503; Smad3 inh: 1.4; Cav32 inh: -2.53; PostGolgi ctrl: 64.2*

What do the screens show for `CCC(c1nnnn1CCOC)N(Cc1cc2cc(C)c(C)cc2[nH]c1=O)CC1CCCO1` (configuration not stated)?
PostGolgi yeast: 11.4; DAT uptake mod: 0.0761; Smad3 inh: -2.6; Cav32 inh: 0.109; PostGolgi ctrl: 7.8

What do the screens show for `CC(C)(C)SCCNS(=O)(=O)c1ccc(F)cc1`?
TNAP act mid DEA: 1; PostGolgi yeast: -8.3; DAT uptake mod: 0.414; Smad3 inh: -13.5; Cav32 inh: -0.543; PostGolgi ctrl: 2.0

What do the screens show for `CC(C)(C)NC(=O)NC(=O)CSc1nnc(COc2ccccc2Cl)o1`?
PostGolgi yeast: -10.3; DAT uptake mod: 1.28; Smad3 inh: -2.7; Cav32 inh: -5.98*; PostGolgi ctrl: 6.9

Results for COC(=O)c1ccc(CSc2nnnn2Cc2ccccc2)cc1 ?
TNAP act mid DEA: 0.8; PostGolgi yeast: 3.0; DAT uptake mod: -0.789; Smad3 inh: 1.5; Cav32 inh: -3.18; PostGolgi ctrl: 20.3

What do the screens show for `OCCSc1nc(-c2cccnc2)nc2ccccc12`?
TNAP act mid DEA: 1; PostGolgi yeast: 2.5; DAT uptake mod: 0.0556; Smad3 inh: 9.6; Cav32 inh: 0.174; PostGolgi ctrl: 37.7*

Results for O=S(=O)(c1ccc2ccccc2c1)N(CC(O)COCc1ccco1)c1ccccc1 (configuration not stated) ?
PostGolgi yeast: 20.1; DAT uptake mod: 0.307; Smad3 inh: 0.5; Cav32 inh: -5.13*; PostGolgi ctrl: 30.9*

Results for Cn1c(C(=O)NCCc2c[nH]c3ccccc23)cc2sccc21 ?
TNAP act mid DEA: 0.9; PostGolgi yeast: -2.2; DAT uptake mod: 0.0817; Smad3 inh: -2.2; Cav32 inh: -5.25*; PostGolgi ctrl: 11.8

What do the screens show for `CCCC(=O)c1ccc(N2CCN(C(=O)c3ccc(Br)cc3)CC2)c(F)c1`?
TNAP act mid DEA: 1; PostGolgi yeast: 7.7; DAT uptake mod: -0.00429; Cav32 inh: 0.0985; PostGolgi ctrl: -0.3

Results for CCCn1c2c(c(O)c(C(=O)Nc3ccc(C)cn3)c1=O)CCCC2 ?
TNAP act mid DEA: 0.8; Smad3 inh: -16.2

Results for CCN(CC)C(=S)Sc1c(-c2ccccc2)c2cc(Cl)ccc2[nH]c1=O ?
PostGolgi yeast: 18.2; DAT uptake mod: 0.627; Smad3 inh: -10.4; Cav32 inh: -1.16; PostGolgi ctrl: 32.0*

How did CCCC1(c2ccccc2)NC(=O)N(CC(=O)c2[nH]c(C)c(C(=O)OCC)c2C)C1=O (configuration not stated) do in these assays?
TNAP act mid DEA: 0.9; PostGolgi yeast: 1.9; DAT uptake mod: 1.87; Cav32 inh: -5.59*; PostGolgi ctrl: 2.5

Results for O=C(NCc1cccnc1)c1ccccn1 ?
TNAP act mid DEA: 0.9; PostGolgi yeast: -37.1; DAT uptake mod: 0.518; Smad3 inh: -11.3; Cav32 inh: 0.56; PostGolgi ctrl: -5.5

How did Cc1nc(CS(=O)c2ccc(Cl)cc2)cc(NCc2ccc(Cl)cc2Cl)n1 (configuration not stated) do in these assays?
PostGolgi yeast: 3.5; DAT uptake mod: 2.65*; Smad3 inh: 9.0; Cav32 inh: -5.75*; PostGolgi ctrl: 35.0*

How did COc1ccc(NC(=O)CSc2nnc(-c3ccccn3)n2N)cc1 do in these assays?
TNAP act mid DEA: 0.9; PostGolgi yeast: 22.1; DAT uptake mod: 2.5*; Smad3 inh: 3.6; Cav32 inh: 0.00763; PostGolgi ctrl: -7.3

Results for COC(=O)c1c(NC(=O)COC(=O)Cn2cnc3ccccc32)sc(C)c1C ?
TNAP act mid DEA: 0.9; PostGolgi yeast: 0.3; DAT uptake mod: -0.428; Smad3 inh: 13.2; Cav32 inh: -1.26; PostGolgi ctrl: -4.8

What do the screens show for `O=C(CCCn1c(=S)[nH]c2cc3c(cc2c1=O)OCO3)N1CCN(c2ncccn2)CC1`?
TNAP act mid DEA: 0.9; PostGolgi yeast: 10.4; DAT uptake mod: -0.605; Smad3 inh: 2.2; Cav32 inh: 0.575; PostGolgi ctrl: 43.1*

Results for Cc1ccc(COc2ccc(Br)cc2/C=N/O)cc1 ?
PostGolgi yeast: 18.8; DAT uptake mod: -0.958; Cav32 inh: 0.0824; PostGolgi ctrl: 43.7*

What do the screens show for `O=C(Cc1ccccc1)NC(NCCCN1CCOCC1)(C(F)(F)F)C(F)(F)F`?
TNAP act mid DEA: 0.9; PostGolgi yeast: 13.0; DAT uptake mod: -0.889; Smad3 inh: 3.8; Cav32 inh: 0.537; PostGolgi ctrl: -1.7

Results for Cn1c(-c2ccc3c(c2)OCO3)cnc1NCc1ccccc1 ?
TNAP act mid DEA: 0.9; PostGolgi yeast: 6.9; DAT uptake mod: -0.00624; Smad3 inh: -2.8; Cav32 inh: -2.66; PostGolgi ctrl: 8.9

Results for CCN(CC)C(=O)c1c2c(nc3ccccc13)-c1ccccc1CC2 ?
PostGolgi yeast: -3.4; DAT uptake mod: -0.126; Cav32 inh: -4.89*; PostGolgi ctrl: 27.4

How did O=C(/C=C/c1ccccc1Cl)Nc1ccncc1 do in these assays?
PostGolgi yeast: -2.9; DAT uptake mod: 0.504; Cav32 inh: -0.429; PostGolgi ctrl: 16.0

How did C=CCn1c(N)c(C(=O)Nc2ccccc2)c2nc3ccccc3nc21 do in these assays?
TNAP act mid DEA: 0.9; PostGolgi yeast: 9.8; DAT uptake mod: 0.00743; Smad3 inh: 11.8; Cav32 inh: -0.142; PostGolgi ctrl: 37.4*

How did CCOC(=O)Nc1cc(C)c(Cl)cc1OC do in these assays?
TNAP act mid DEA: 0.9; PostGolgi yeast: -3.1; DAT uptake mod: 1.58; Smad3 inh: -0.7; Cav32 inh: -0.212; PostGolgi ctrl: 38.2*

Results for COc1ccccc1CNC(=O)C1CCN(C(=O)N(C)C)CC1 ?
PostGolgi yeast: -5.3; DAT uptake mod: -0.725; Smad3 inh: 4.0; Cav32 inh: -1.17; PostGolgi ctrl: 0.0

How did Cc1ccc(NC(=O)CS(=O)CC(=O)Nc2ccc3c(c2)OCO3)cc1Cl (configuration not stated) do in these assays?
TNAP act mid DEA: 0.8; PostGolgi yeast: 11.7; DAT uptake mod: -7.55*; Smad3 inh: 7.5; Cav32 inh: -3.29; PostGolgi ctrl: -0.6

How did Cn1c(/C=C/c2ccc([N+](=O)[O-])o2)nc2ccccc2c1=O do in these assays?
PostGolgi yeast: 61.5*; DAT uptake mod: 1.33; Smad3 inh: -4.6; Cav32 inh: -0.775; PostGolgi ctrl: 41.0*
